# Reference: PubChem BioAssay (NCI)
# About 83,000 compounds went through this panel and 20% of them were active in at least one assay; those are over-represented in the sample as a whole.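 Single-concentration screen, 48 h exposure, 96-well plates. Endpoint: percent growth. Below 10 = active.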 A number with no mark means an inactive call. Activity calls are given as the source filed them.
# Test system: MDA-MB-468 breast
# Test: NCI-60 one-dose screen, 48 h (100 = growth as untreated, 0 = no growth, -100 = all killed)
# Settings: 10 µM unless noted
row,Structure (SMILES),growth
1,COc1cccc(-c2nc3sccn3c2-c2ccnc(NCCNC(=O)c3ccccc3)n2)c1,79.4%
2,CCC(C)(C)c1cc(O)c(C(C)(C)CC)cc1O,-2.33% (active)
3,C#Cc1cccc(NC(=O)c2ccccc2NC(=O)C=C)c1,70.9% [8.25 µM]
4,CC1(O)CCC(Nc2cc(-c3ccc(C(F)(F)F)cc3)c(C#N)c3nc4ccccc4n23)CC1 (stereo not given),86.8%
5,Cc1ncc(C(=O)Nc2ccc(CN3CCN(C)CC3)c(C(F)(F)F)c2)cc1C#Cc1c(N)ncc2ccc(C#N)cc12,98.5%
6,O=C(C[n+]1cccc2cc(Cl)ccc21)c1ccc2c(c1)CCCC2,9.66% (active)
7,CCOC(=O)C(Cc1ccccc1)n1c(O)c(/C=N/c2ncc(Cc3ccc(Cl)cc3Cl)s2)sc1=S (stereo not given),-0.681% (active)
8,O=C(Cn1c(-c2ccc([N+](=O)[O-])cc2)nc2ccccc21)NNC(=O)c1cccnc1,-12.6% (active)
9,NS(=O)(=O)c1ccc(CCn2c(SCC(=O)N/N=C/c3ccccc3O)nc3ccccc3c2=O)cc1,59.1%
10,Oc1ccc(Br)cc1Sc1cc(Br)ccc1O,82.3%
11,CCCCCc1cc[n+](CC(=O)c2ccc([N+](=O)[O-])cc2)cc1,11.8%
12,O=C(Cc1ccc(F)c(F)c1)Nc1cc(C2(C(F)(F)F)CC2)nn1Cc1ccccc1,-33.1% (active)
13,COC(=O)CCC1=C(C)C(C)=N/C1=C\c1[nH]c(-c2ccc[nH]2)cc1OC,35%
14,Cc1[nH]c(C(=O)Nc2ccc(C(=O)NCC3CCNCC3)cc2OC(C)C)c(Cl)c1Cl,21.5%
15,CC(=O)c1cc(C(=O)c2ccc(Br)cc2)n2cc(C)cc(C)c12,89.3%
16,O=C(Nc1ccc(Cl)c(Cl)c1)OCc1ccco1,0.972% (active)
17,COc1cc(C)c(Cl)cc1C1=NN(c2ccc(S(N)(=O)=O)cc2)C(/C=C/c2ccccc2)C1 (stereo not given),41.2%
18,COC1OCC(O)C(O)C1O (stereo not given),100%
19,N#Cc1cc(-c2nc3ccccc3s2)c(=O)n(NS(=O)(=O)c2ccc(Cl)cc2)c1N,99.6%
20,C#CCOc1ccccc1/C=N/Nc1nc(-c2ccc(Cl)cc2)cs1,95.6%

row,Structure (SMILES),growth
1,O=C(NC1CCN(Cc2ccccc2)CC1)c1cc(C(=O)NC2CCN(Cc3ccccc3)CC2)cc(C(=O)NC2CCN(Cc3ccccc3)CC2)c1,84.9%
2,[2H]C([2H])([2H])Oc1cc(F)ccc1/C=C/C(=O)/C=C(/C=C/c1ccc(F)cc1OC([2H])([2H])[2H])OB(F)F,46.1%
3,c1cc2[nH]ncc2cc1-c1nc2ccc3[nH]ncc3c2c2c1CCC2,3.92% (active)
4,CNC(=O)c1cc(Oc2ccc(CC(=O)Nc3cc(C(C)(C)C)cn3C)cc2)ccn1,29.5%
5,CCNCCNc1cc(C2CCCC2)c(C#N)c2nc3ccccc3n12,-25.5% (active)
6,C=C1C(=O)O[C@H]2[C@H]1CC/C(COC(=O)NCCc1c[nH]c3ccc(OC)cc13)=C\CC[C@@]1(C)O[C@@H]21,-44.9% (active)
7,N#Cc1ncc(-c2cc(F)c(F)c(F)c2)c(NC2CCCCCC2)n1,87.6%
8,NS(=O)(=O)c1ccc(C(=O)N=Nc2c(O)[nH]c3c(F)cccc23)cc1,96.3%
9,CCCCCCN1C=C/C(=C\C(=O)n2ccc3ccccc32)c2ccccc21,-12% (active)
10,COc1cc(/C=C2/C(=O)Nc3ccc(Cl)cc32)ccc1OCc1ccc(Cl)cc1,87.2%
11,O=C(CSC(=S)N1CCCCC1)Nc1ccccc1,103%
12,COc1cc2c(cc1-c1c(C)noc1C)ncc1nc(C3CCC(F)(F)CC3)n(C3CCC(OC(F)F)CC3)c12 (stereo not given),43.4%
13,C=CC[n+]1c(/C=C2\Sc3ccccc3N2C)sc(-c2ccccc2)c1-c1ccccc1,1.16% (active)
14,COc1ccc(C(=O)N2NC(=O)/C(=C/c3ccccc3F)N=C2c2ccccc2)cc1,105%
15,NCCCN1CCCC1=O,116%
16,c1ccc(C(CC2=NCCCN2)c2ccccc2)cc1,102%
17,CCc1c(C)c2cc3nc(NCc4ccccc4)oc3c(C)c2oc1=O,68.2%
18,CC(=O)c1ccc(N2C(=O)c3ccc(Oc4ccccc4)cc3C2=O)cc1,105%
19,C[C@@H]1CC2C3C[C@H](F)C4=CC(=O)C=C[C@]4(C)[C@@]3(F)[C@@H](O)C[C@]2(C)[C@@]1(O)C(=O)CO (stereo not given in full),102%
20,CC1C(c2ccccc2)OCCN1C(=S)Nc1ccc(S(=O)(=O)N2CCCCC2)cc1 (stereo not given),80.4%
